Values joined by “and” are separate entries in the source; they are usually repeats but may differ in a detail not shown here. Equal entries are not always repeated. Structures can show the parent of a compound that is named as a salt. ± gives the standard deviation.

For this test, the system named is THP-1. Put plainly: THP-1 cell loss relative to DMSO control; higher = more host cell loss (toxicity); extreme values may be limits of the assay. The conditions noted are these: 10 µM; 4 days; infection: M. tuberculosis H37Rv. As to the method:
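OICR kinase inhibitor library screened in duplicate at 10 uM against M. tuberculosis-infected THP-1 macrophages, 4 days at 37 C. THP-1 cell loss (cytotoxicity or loss of adherence) was quantified from Hoechst-stained nuclei counts by high-content imaging and normalised to the 1% DMSO control; 100 = complete loss of host cells.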
In the case of `C#Cc1cccc(Nc2ncnc3cc(OCCOC)c(OCCOC)cc23)c1` [Erlotinib HCl], the THP-1 cell loss came to 5.26 ± 7.4%.
To `CC(C)(C)c1cc(NC(=O)Nc2ccc(-c3cn4c(n3)sc3cc(OCCN5CCOCC5)ccc34)cc2)no1` belongs 82.1 ± 1.3%.
For `COc1cc2nccc(Oc3ccc(NC(=O)Nc4cc(C)on4)c(Cl)c3)c2cc1OC`, the THP-1 cell loss turned out to be 27.4 ± 5%.
As for `CNS(=O)(=O)Nc1nccc(Cc2c(C)c3ccc(Oc4ncccn4)cc3oc2=O)c1F`, the figure is 100%; as for `C[C@@]1(C(=O)Nc2ccc(F)nc2)CCCN1c1nc(Nc2cc(C3CC3)n[nH]2)c2cccn2n1`, 43.7 ± 27%.
In the case of `Cn1c(Nc2ccc(C(F)(F)F)cc2)nc2cc(Oc3ccnc(-c4ncc(C(F)(F)F)[nH]4)c3)ccc21`, the THP-1 cell loss turned out to be 100%.
For `O=c1[nH]nc(Sc2ncc([N+](=O)[O-])s2)n1-c1ccc2c(c1)OCCO2`, the THP-1 cell loss is 31.1 ± 44%.
As for `O=C1Cc2c([nH]c3ccc([N+](=O)[O-])cc23)-c2ccccc2N1` [Alsterpaullone], the figure is 100%; as for `Cc1ccc(Nc2nccc(N(C)c3ccc4c(C)n(C)nc4c3)n2)cc1S(N)(=O)=O` [Pazopanib hydrochloride], 100%.
As for `O=C(Nc1c[nH]nc1-c1nc2ccc(CN3CCOCC3)cc2[nH]1)NC1CC1`, the figure is 100%; as for `CN(C)c1cc2c(Nc3ccc4c(cnn4Cc4ccccc4)c3)ncnc2cn1`, 62.6 ± 18%.
On to `COc1cc2c(Oc3ccc(NC(=O)C4(C(=O)Nc5ccc(F)cc5)CC4)cc3F)ccnc2cc1OCCCN1CCOCC1`, for which the THP-1 cell loss is 100%.
On to `Nc1cc(N)c(N)cc1N` [FAK Inhibitor 14], for which the THP-1 cell loss was found to be 11.9 ± 4%.
As for `Cc1ccc2c(=O)c3ccccc3n(CCCN)c2c1C`, the figure is 100%.
For the molecule `Oc1cccc(-c2nc(N3CCOCC3)c3oc4ncccc4c3n2)c1`, the THP-1 cell loss worked out at 24.3 ± 3.9%.
To `Cc1cc(Nc2cc(CN3CCOCC3)c3nc(C)c(Cc4ccc(Cl)cc4F)n3n2)n[nH]1` belongs 100%.
As for `CCc1nc(-c2cccc(C)c2)c(-c2ccnc(NC(=O)c3ccccc3)c2)s1`, the figure is 23.2 ± 2.1%; as for `O=[N+]([O-])c1ccc(-c2nc(-c3ccc(F)cc3)c(-c3ccncc3)[nH]2)cc1`, 17 ± 3.5%.
Molecule `Oc1cccc(-c2nc(N3CCOCC3)c3sccc3n2)c1` [PI3-Kinase a Inhibitor 2] showed a THP-1 cell loss of 62 ± 6.5%.
To `Cc1ccc(NC(=O)c2cccc(C(C)(C)C#N)c2)cc1Nc1ccc2ncn(C)c(=O)c2c1` belongs 100%; to `COc1ccc(C(=O)Nc2sc3c(c2C(N)=O)CCCC3)cc1OC`, 100%; to `O=C1NCCc2[nH]c(-c3ccncc3)cc21`, 100%.
For `Cc1cn(-c2cc(NC(=O)c3ccc(C)c(Nc4nccc(-c5cccnc5)n4)c3)cc(C(F)(F)F)c2)cn1` [Nilotinib], the THP-1 cell loss came to 75.3 ± 35%.
To `CN(C)CCCn1cc(C2=C(c3c[nH]c4ccccc34)C(=O)NC2=O)c2ccccc21` [Bisindolylmaleimide I hydrochloride] belongs 100%.
As for `NC(=O)Nc1sc(-c2ccc(F)cc2)cc1C(N)=O`, the figure is 76.1 ± 3%; as for `O=S(=O)(c1cccc2cnccc12)N1CCCNCC1` [Fasudil HCl], 0.204 ± 0.29%; as for `CCn1c(-c2nonc2N)nc2c(C#CC(C)(C)O)ncc(OC[C@H]3CCCNC3)c21`, 15.8 ± 3.6%.
To `Cc1cc(C(=O)NOCCO)c(Nc2ccc(I)cc2F)n(C)c1=O` belongs 100%; to `Cc1cc(C(C)Nc2ccccc2)c2nc(N3CCOCC3)cc(=O)n2c1` (centres undefined), 10.5 ± 5.8%.
With `O=C(NCCCNc1nc(Nc2cccc(NC(=O)N3CCCC3)c2)ncc1I)c1cccs1`, the THP-1 cell loss came out at 100%.
To `Nc1ncnc2n[nH]c(Nc3ccc(F)cc3)c12` belongs 24% and 11%; to `CC(C)[C@H](CO)Nc1nc(Nc2ccc(C(=O)O)c(Cl)c2)c2ncn(C(C)C)c2n1` [Purvalanol B], 1.78 ± 2.5%; to `Cc1ccc2nc(NCCN)c3ncc(C)n3c2c1`, 100%.
To `CCN(CC)CCCCNc1ncc2cc(-c3cc(OC)cc(OC)c3)c(NC(=O)NC(C)(C)C)nc2n1` belongs 8.25 ± 12%.
